Hits are enriched below; roughly 4.5% of the tested compounds scored in any of these assays.
Mdm2 MdmX PPI – inhibitors of human Mdm2-MdmX association, primary screen, cell-based, luminescence, split luciferase, SaOS-2, uHTS. actives 3% (n = 330,000). inhibition, % at 8 µM. AID 485346, 2010. Protein Mdm4 (Homo sapiens) + E3 ubiquitin-protein ligase Mdm2 (Homo sapiens), …. SaOS-2 split-luciferase Mdm2/MdmX complementation;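 active = inhibition of at least 50% at 8 µM in the primary screen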
CSC inhib – cancer stem cell viability inhibitors, primary screen, luminescence | cancer stem cell-like cells viability | inhibition, % at 7.5 µM | actives 1.1% (n = 300,000); in the data active = inhibition above about 75%; tested in HMLE shEcad cells
aSyn 5UTR inh – MLPCN primary screen, SNCA 5' untranslated region | inhibition, % (tested at 7.5 µM) | actives 0.82% (n = 300,000) | alpha-synuclein 5'UTR reporter, inhibitor activity; in the data active = inhibition above about 60%;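 note: H4 neuroglioblastoma cells stably carrying SNCA 5'UTR luciferase fusion; 0% = DMSO wells and 100% = positive control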
Gli-Sufu antag – Gli-Sufu pathway antagonists, primary screen, luciferase luminescence, Sufu-KO-LIGHT cells, uHTS | Sufu-KO-LIGHT fibroblasts, Gli luciferase reporter luminescence | inhibition, % at 5 µM | actives 0.74% (n = 340,000) | AID 588413, 2011;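 active = inhibition above about 55%, limit read from the data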;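 note: 0% = DMSO-treated cells and 100% = wells with medium but no cells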
697 NFkB inh – inhibitors of PMA/ionomycin-induced NF-kB reporter, 697 cells, primary screen, B-cell NF-kB inhibitor project, cell-based, luminescence, uHTS. 697 B-cell NF-kB luciferase reporter, 16 h. actives 0.33% (n = 330,000). inhibition, % at 4 µM. AID 435022, 2010; in the data active = inhibition above about 35%
Jurkat NFkB inh – inhibitors of induced NF-kB luciferase reporter, primary screen, TCR NF-kB activation inhibitor project, cell-based, luminescence, uHTS; Jurkat, PMA/ionomycin-induced NF-kB luciferase reporter; inhibition, % at 4 µM; actives 0.53% (n = 330,000); in the data active = inhibition above about 50%
Mdm2-MdmX conf – Mdm2-MdmX complex disruptors, retested hits, confirmation, luminescence, single concentration; shares compounds with Mdm2 MdmX PPI; Mdm2-MdmX binding, luminescent assay; inhibition, % at 8 µM; actives 55% (n = 10,000); AID 489028, 2010; in the data active = inhibition above about 40%
FLuc counter – full-length luciferase signal inhibition, confirmation, counter-screen for Mdm2/MdmX interaction inhibitor project, cell-based, single concentration, SaOS-2. SaOS-2 full-length luciferase counterscreen, luminescence. actives 77% (n = 6,200). AID 504607, 2011. inhibition, % at 8 µM. shares compounds with Mdm2 MdmX PPI;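 active = mean inhibition at 8 µM reaching about 37%, which flags the compound as non-specific, limit read from the data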;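 note: p53-null SaOS-2 cells with luciferase driven by a doxycycline-inducible promoter; compound on cells about two nights before reading with doxycycline added after day one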
Numbers without * were called inactive; · = not tested or not shown.

SMILES	Mdm2 MdmX PPI	CSC inhib	aSyn 5UTR inh	Gli-Sufu antag	697 NFkB inh	Jurkat NFkB inh	Mdm2-MdmX conf	FLuc counter
S=C(Nc1ccccc1)Nc1nc2ccccc2n1CCOc1ccccc1	51.3*	98.4*	-11.8	-0.1	-3.1	-4.1	24.1	·
N/C(Cc1ccc([N+](=O)[O-])cc1)=N\OC(=O)c1cccc(Br)c1	60.9*	-4.6	-10.5	3.4	4.9	5.8	7.2	·
Cc1ccc(OCC(O)Cn2c(=N)n(CCN3CCCCC3)c3ccccc32)cc1 (stereo not drawn)	68.5*	23.4	-53.3	17.0	-14.8	2.5	57.9*	47.5*
O=C(CC1S/C(=N/N=C/c2cccs2)NC1=O)Nc1ccc(Cl)cc1 (stereo not drawn)	33.9	12.1	13.1	-7.3	14.6	2.0	·	·
CCCOc1ccc(/C=N/NC(=O)c2nnn(-c3nonc3N)c2-c2cccs2)cc1OC	-7.3	3.3	-31.3	-3.7	-2.8	3.5	·	·
CC(=O)Nc1ccc2sccc2c1	7.3	-4.6	-3.5	-3.6	7.7	-9.3	·	·
Cc1oc(-c2ccccc2Cl)nc1Cn1cccc1C1=NC(c2ccccc2)CO1 (stereo not drawn)	55.5*	49.0	37.0	14.8	-21.3	0.7	57.0*	89.8*
CCCn1c(=O)n(C)c(=O)c2c(SCC(=O)NC34CC5CC(CC(C5)C3)C4)nc(CC(C)C)nc21	-10.1	-1.9	6.6	8.4	-40.1	-6.8	·	·
COc1ccc([C@@H]2[C@@H]3C(=O)N(C(C)(C)C)C(=O)[C@@H]3[C@]3(Cc4ccccc4)C(=O)N(c4ccc(C(F)(F)F)cc4)C(=O)N23)cc1	84.6*	4.8	-11.0	-5.2	-1.0	8.6	90.3*	27.8
CN(C)c1ccc(S(=O)(=O)N2CCCCC2)cc1NC(=O)CCNC(=O)c1ccco1	16.9	·	·	-1.9	13.9	0.7	·	·
O=S(=O)(c1ccccc1)c1cnc(-c2ccccc2)nc1N1CCCC1	2.1	5.6	23.8	-33.6	-36.8	-10.1	·	·
CCCn1c(O)c(N=NC(=O)CNC(=O)c2cccnc2)c2ccccc21	-7.6	-9.7	10.9	6.9	-22.7	12.2	·	·
O=C1c2cccc(Cl)c2C(=O)c2c1cccc2N1CCCC1	11.5	32.1	41.5	9.4	5.9	-6.3	·	·
O=C(NC(=S)Nc1ccc(NC(=O)c2cccs2)cc1)c1cc2ccccc2o1	52.4*	23.0	7.6	-20.2	-9.0	15.2	30.4	·
COC(=O)c1ccc(Nc2cc(C)nc3ccccc23)cc1	100.2*	38.9	64.7*	-1.0	-32.9	39.8	65.2*	52.1*
NC(=O)c1ccc(Cn2c(C(=O)c3cc(Cl)c(N)c(Cl)c3)c3ccccc3[n+]2[O-])cc1	52.8*	46.9	·	4.3	4.9	8.7	52.1*	65.1*
CC(=O)Nc1ccc(C2=CC(=O)C[C@H](c3ccc4c(c3)OCO4)C2)cc1	-4.3	12.9	·	6.7	-8.2	11.1	·	·
O=C(N/N=C/c1ccccn1)c1cc(-c2ccc(Cl)cc2)nc2ccccc12	76.0*	31.5	-5.3	88.5*	-67.1	37.8	34.8	·
COc1ccc(N(Cc2cc(=O)[nH]c3ccccc23)C(=O)CCl)cc1	100.3*	56.9	12.1	-6.8	2.5	16.2	79.3*	62.6*
C=CCN1C(=O)[C@@H]2Cc3c([nH]c4ccccc34)C(c3cc(OC)c(OC)c(OC)c3)N2C1=S (stereo partly drawn)	50.7*	28.4	31.4	48.3	1.8	3.5	21.9	·
Cc1nn(CC(=O)c2ccccc2)c(=O)c2nn(-c3ccccc3F)c(C)c12	-10.3	-3.6	27.6	0.3	16.6	1.8	·	·
CC(=O)Nc1ccc2c(c1)n(C)c(=O)n2C	65.6*	-0.8	20.1	1.8	6.6	-5.3	10.3	·
CCOc1ccc(NC(=NCc2ccc3c(c2)OCO3)SC2CC(=O)N(c3ccc(OCC)cc3)C2=O)cc1 (stereo not drawn)	65.6*	22.2	29.1	27.4	-15.5	5.4	63.2*	64.5*
CCOc1ccc2c(c1)C(=NNC(=O)c1ccncc1)c1cc(OCC)ccc1-2	66.2*	51.6	16.1	47.6	-81.1	-20.5	52.1*	55.4*
Cc1cccc(Nc2ncnc3ccc(Br)cc23)c1	75.5*	32.4	3.5	-9.6	-7.3	-0.1	58.8*	25.6
SMILES	Mdm2 MdmX PPI	CSC inhib	aSyn 5UTR inh	Gli-Sufu antag	697 NFkB inh	Jurkat NFkB inh	Mdm2-MdmX conf	FLuc counter
CCCCC(=O)NC(c1ccc([N+](=O)[O-])cc1)c1c(O)ccc2ccccc12 (stereo not drawn)	47.3	64.8	29.5	6.0	-26.0	19.6	·	·
Cc1csc(Nc2nc(N)c(C(=O)Nc3ccccc3)o2)n1	-15.5	-14.4	-130.6	-47.7	-30.0	-62.1	·	·
C/C(=N\Nc1ncnc2sc(C)c(C)c12)c1ccccn1	98.7*	·	104.9*	93.6*	9.5	49.8	61.0*	76.6*
COc1ccc(Cl)cc1C(Nc1cccnc1)c1ccc2cccnc2c1O (stereo not drawn)	67.5*	3.5	51.6	-0.5	-58.0	5.6	63.0*	43.7*
Nc1ccc2nn(-c3ccc(F)cc3)nc2c1	-117.3	24.0	-108.3	-79.0	-124.2	-71.9	·	·
COc1ccc(-c2cn[nH]c2-c2ccc(OCc3ccccc3)cc2O)cc1	78.2*	102.1*	12.8	1.6	11.3	14.8	76.9*	54.9*
NCC12CC3CC(C1)CC(c1ccc(Br)cc1)(C3)C2	71.9*	22.2	15.1	1.6	8.4	34.7	31.2	·
COc1ccc(CCN2CC(C(=O)N(C)CC(=O)Nc3ccc(F)c(F)c3F)CC2=O)cc1OC (stereo not drawn)	·	·	·	-0.1	·	·	·	·
O=C(Nc1ccnn1C1CCN(C(=O)Cc2ccccc2F)CC1)C1CC1	7.1	-6.8	-11.6	-1.7	-1.6	-7.9	·	·
C/C(=N\NC(=O)c1cccc(F)c1)c1ccc(Br)s1	71.8*	49.9	-45.0	-27.4	-45.4	29.1	49.4*	44.2*
CC(=O)Nc1ccc(SCC(=O)c2cc(C)n(Cc3cccs3)c2C)cc1	74.5*	106.0*	68.4*	43.3	-234.9	-22.3	-1.9	·
Cc1nnc2c(NCCc3ccccc3)nc3ccccc3n12	57.2*	-7.3	-3.1	19.1	10.7	-5.5	14.6	·

Compound activity deposited in PubChem BioAssay by several laboratories.
